Measurements published in PubChem BioAssay AID485317 (Broad Institute, 2010).
“And” between values parts separate entries of the source, which are not always exact repeats. Equal values may be shown once. Screen size: about 290,000 compounds; about 11,000 (3.8%) were called active.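 How the source made its calls: active means mean replicate inhibition above about 79%, with every replicate also reaching it (limit read from the data); inconclusive means only one of the two criteria met; inactive means mean below limit and not every replicate reaching it.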 The full list was thinned out, with actives kept by preference. Where a structure was tested more than once in an assay, its records may differ in their call.

Target: FAD-linked sulfhydryl oxidase ALR (Homo sapiens) (UniProt P55789)
Assay: ALR-catalysed DTT oxidation blockers – biochemical, H2O2 detection, HRP-luminol luminescence, single point, primary screen (AID 485317)
Settings: purified ALR, stronger effect = higher value, concentration not given here

Sequence of FAD-linked sulfhydryl oxidase ALR (Homo sapiens) (P55789 whole entry, looked up): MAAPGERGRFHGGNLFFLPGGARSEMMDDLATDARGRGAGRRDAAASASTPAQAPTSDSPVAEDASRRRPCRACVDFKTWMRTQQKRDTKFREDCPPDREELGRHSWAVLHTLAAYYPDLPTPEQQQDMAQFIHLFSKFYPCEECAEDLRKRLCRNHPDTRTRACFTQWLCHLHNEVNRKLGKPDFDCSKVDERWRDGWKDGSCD

inhibition, -22% (inactive) and 98.8% (active):
O=C(Cn1c[n+](CC(=O)c2ccc([N+](=O)[O-])cc2)cn1)c1ccc([N+](=O)[O-])cc1

inhibition, active:
CC(CC(=O)N1CCN(c2ccccc2)CC1)c1ccccc1 (configuration not stated) 98.4%, COc1ncnc2c1N=C1CC(C)(C)CC(N)=C1S2 99%, Cn1c(SCC(=O)Nc2ccc(N3CCOCC3)cc2)nnc1C(F)(F)F 93.8%, Cc1nc2ccc(C(=O)N/N=C/c3ccc(O)cc3)cc2[nH]1 99%, O=C(O)c1ccc(N/N=C/c2cn(-c3ccccc3)nc2-c2cccs2)cc1 98.9%, COc1ccccc1C1C2=C(COC2=O)Nc2cc3c(cc21)OCO3 (configuration not stated) 97.9%, CCN(CC)c1ccc(C2C3CCCCC3(O)CCN2CC(=O)Nc2ccccc2)cc1 (configuration not stated) 97.5%, Cc1cc(C)cc(OCC(=O)O/N=C(\N)Cc2ccc([N+](=O)[O-])cc2)c1 98.4%, Oc1c(Br)cc(/C=N/NC(=S)NCC2CCCO2)cc1Br (configuration not stated) 96.2%, CCCCCOc1ccc(CSC2=NCCN2)cc1[N+](=O)[O-] 98.8%, Oc1ccc2nc(Cc3ccccc3)[nH]c2c1 98.6%

inhibition, inactive:
CCOc1ccc2ccccc2c1/C=N/NC(=O)c1c(C)cc(C)[nH]c1=O -4.32%, COc1ccc(C2CC(c3cccs3)=NN2c2ccc(F)cc2)cc1OC (configuration not stated) -1.9%, Cc1ccc(/C=N/NC(=O)CSc2nc3ccccc3o2)cc1 -3.09%, Cc1cc(-c2nnc(SCC(=O)Nc3ccc(F)cc3)n2N)n[nH]1 -1.02%, O=C(/C=C/c1ccc(F)cc1)NCCNC(=O)/C=C/c1ccc(F)cc1 -1.46%, COc1ccc(CNC(=O)/C(C#N)=C/c2cccc(OC)c2OC)cc1 12.6%, CCCCCCCN=C(C)c1ccccc1O -17.6%, CC(C)n1ncc2c(C(=O)Nc3ccc(CC#N)cc3)cc(C3CC3)nc21 -14.1%, COc1ccc(C(=O)CSc2nnc(-c3ccco3)o2)cc1 19.8%, CCc1ccc(OC(C)C(=O)Nc2ccc(S(=O)(=O)Nc3cc(C)on3)cc2)cc1 (configuration not stated) 9.12%, Cn1c(-c2sccc2OCc2cccc(C(F)(F)F)c2)n[nH]c1=S 1.68%, Cc1ccc(C(=O)Nc2ccccc2-c2ccccc2)cc1S(=O)(=O)Nc1ccccc1 -2.08%, O=Cc1cn(Cc2ccccc2)nc1-c1cccnc1 -2.35%, O=C1N[C@@H](c2ccccc2)COC(=O)[C@H](Cc2ccc(F)cc2)C/C=C\C[C@@H]1CC(=O)N(CCO)Cc1ccccc1 -1.44%, O=C(CCNC(=O)c1ccc(Br)cc1)NCC(c1ccco1)N1CCCCC1 (configuration not stated) 1.52%, O=C(COC(=O)COc1cc(Cl)c(Cl)cc1Cl)NC1CC1 -25.6%, COc1ccc(S(=O)(=O)Nc2c(C)n(C)n(-c3ccccc3)c2=O)cc1 -9.38%, CCCCN1C(=O)/C(=C2/Sc3ccc(Cl)cc3N2CC)SC1=S -23.2%, Cc1onc(-c2c(F)cccc2Cl)c1C(=O)OCC(=O)N1C(C)CCCC1C (configuration not stated) -4.37%, Cc1ccccc1-c1cc(C(=O)NCC2CC2)n(CC2CC(c3cccnc3)=NO2)n1 (configuration not stated) 10.4%, CCOc1ccc(Br)cc1S(=O)(=O)Nc1ccc(S(=O)(=O)Nc2cc(C)on2)cc1 13.7%, COc1ccc([C@H]2CC(=O)C=C(/C=C/c3ccccc3)C2)cc1 1.57%, CC(=O)N1CCc2c(sc(NC(=O)CCS(=O)(=O)c3ccc(C)cc3)c2C(N)=O)C1 -33.3%, Cc1ccc(-c2cc(C(=O)N/N=C/C=C/c3ccco3)c3ccccc3n2)cc1C -5.26%, Cc1ccc(Cn2ccc(NC(=O)C3C4CCC(C4)C3C(=O)O)n2)cc1 (configuration not stated) 1.86%, C=CCNC(=O)COc1coc(CN2CCN(Cc3ccccc3)CC2)cc1=O -3.07%, CCCCn1c(N)c(N(CC(C)C)C(=O)C2CSC3(C)CCC(=O)N23)c(=O)[nH]c1=O (configuration not stated) -0.99%, O=C(CCCN1C(=O)/C(=C\c2ccccc2)SC1=S)Nc1ccccc1O 1.84%, COc1ccc(OC)c(/C=C/C(=O)c2ccc3c(c2)OCO3)c1 3.84%, O=C(COC(=O)c1c2c(nc3ccccc13)/C(=C\c1cccs1)CCC2)Nc1ccccc1Cl -2.03%, COc1cnn(-c2ccc([N+](=O)[O-])cc2)c(=O)c1Cl 4%, Cc1ccc2nc(SCC(=O)N3CC(C)OC(C)C3)nc(=O)n2c1 (configuration not stated) -0.878%, O=c1cc(CO)oc(C(Nc2cccc(C(F)(F)F)c2)c2ccccn2)c1O (configuration not stated) 52.2%, O=C(CSc1ccc(-c2ccco2)nn1)Nc1cccc(F)c1 -14%, COc1ccc(CN2CCN(C(=O)c3cc(C4CC4)nn3-c3ccccc3)CC2)cc1F -3.02%, O=C(Nc1cc(S(=O)(=O)N2CCOCC2)ccc1N1CCOCC1)c1c(F)cccc1Cl 0.0766%, Cc1cc(N2C(=O)C(O)=C(C(=O)c3ccc(C)o3)C2c2ccc(OCc3ccccc3)cc2)no1 (configuration not stated) 38.2%, NCCCCCC(=O)N/N=C/c1ccc2nccnc2c1 0.997%, CCOc1ccc(C(=O)NCC(=O)N2CCCCCCC2)cc1OCC -5.97%, Cc1cc(C)c(S(=O)(=O)N2CCC(C(=O)OCc3c(C)noc3C)CC2)c(C)c1 -4.27%, Cc1cc(C)cc(NC(=O)C2CCCN2S(=O)(=O)c2cccc3cccnc23)c1 (configuration not stated) -0.666%, CCOC(=O)Cc1ncccc1C(=O)Nc1ccc(OC)cc1 10.7%, Cc1cc(NC(=O)CSc2ncc(C(F)(F)F)cc2Cl)no1 -1.5%, CN(C)c1ccc(/C=N/N(Cc2ccccc2)c2ccccc2)cc1 -4.17%, O=C(CCl)NNc1nc(-c2ccccc2)c2cc(Cl)ccc2n1 58.6%
